# Data as given in PubChem BioAssay (NCI).
# About 79,000 compounds went through this panel and 15% of them were active in at least one assay; those are over-represented in the sample as a whole. Unmarked numbers belong to inactive results. No stated cut-off is given here; in the data, active means growth inhibition above about 70%; inactive means the rest.
# Test: NCI Yeast Anticancer Drug Screen. Data for the cln2 rad14 strain (AID 165);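 further: 0% = growth equal to vehicle treated cultures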
# Details: S. cerevisiae cln2 rad14 strain, at 50.0 µM, stronger effect = higher value
# Experimental: Growth inhibition of yeast strains with defined genetic alterations is measured as a screen for potential anti-cancer activity. Selected strains with alterations in DNA damage repair or cell cycle control were exposed to compounds and growth inhibition was measured relative to vehicle treated controls. The strain used in this assay is cln2 rad14
row,SMILES,growth inhibition
1,CC(CN1CCCCC1)NC(=O)c1scnc1-c1ccccc1 (stereo not given),-2.5%
2,O=S(=O)(O)C(Nc1ccccc1)c1ccccc1 (stereo not given),-0.25%
3,CCCCOC(=O)c1ccc(C(C)C)cc1,-19.4%
4,C[N+](C)=c1ccc2nc3c(cc(Nc4ccccc4)c4ccccc43)oc-2c1,29.6%
5,CS(=O)CC1=NC(=N)N=C1CS(C)=O (stereo not given),-22.1%
6,O=C(O)c1ccccc1NCc1ccco1,7.85%
7,C/C(=N/NC(N)=O)c1ccco1,-2%
8,O=C(O)C(O)c1ccccc1 (stereo not given),-48%
9,O=C(/C=C\c1ccc(O)cc1)c1ccccc1,8.6%
10,O=C1C[C@H](c2ccccc2)[C@H](c2ccccc2)C1,-4.25%
11,CCOC(=O)c1ccc(NC(=S)P(=O)(c2ccccc2)c2ccccc2)cc1,30.7%
12,COC(=O)Nc1nc2ccc(C(=O)c3ccc(F)cc3)cc2[nH]1,-26.4%
13,CN(C)c1ccc2oc(=O)c3ccccc3c2c1,-2%
14,O=C1Cc2cc(O)ccc2O1,-0.85%
15,CC(O)COc1ccc(-c2ccccc2)cc1 (stereo not given),15.9%
16,N#CC1(Nc2ccc3c4c(cccc24)CC3)CCCCC1,16%
17,CC1=C(/C=C/C(C)=C/C=C/C(C)=C/CO)C(C)(C)CCC1,10.7%
18,COC(=O)CCCCC1=CCC2C(=O)C=C(O)C2C1 (stereo not given),-2.5%
19,Cc1cc(=O)cc(C)n1-c1ccccc1,0.25%
20,CC(=O)Nc1ccc(NC(C)=O)c2c1C(=O)c1ccccc1C2=O,2.15%

row,SMILES,growth inhibition
1,CNS(=O)(=O)c1ccc(Cl)c(Cl)c1,-55%
2,CCC(O)CC(CC)CO (stereo not given),-32.7%
3,Cc1ccc(C(=O)NC2c3ccccc3Oc3ccccc32)cc1,-12%
4,CC(=O)C1CCCCC1,11.7%
5,CC(=O)c1ccc(C(C)(C)C)cc1,12.1%
6,COc1ccc(C(C)C=O)cc1 (stereo not given),-51.5%
7,COCCCNC(=O)c1nnn2c1nc(N)c1cc(Cl)ccc12,3.2%
8,c1ccc2c(N3CCCCC3)ncnc2c1,4.8%
9,Nc1nc(N)c(N=Nc2ccc(C(=O)O)cc2)c(N)n1,19.6%
10,O=C(Cc1nc2ccc([N+](=O)[O-])cc2nc1CC(=O)c1cccnc1)c1cccnc1,15.2%
11,Nc1nc2c(c(-c3nc(N)nc4c3CCc3ccccc3-4)n1)CCc1ccccc1-2,3.05%
12,COC(=O)Nc1nc2ccc(C(=O)c3cccs3)cc2[nH]1,-35%
13,CC(C)(N)COS(=O)(=O)O,-6.9%
14,CC(C)(C)n1nc(C2CC2)c(Br)c1NC(=O)c1ccccc1F,3.25%
15,CCOc1ccccc1/C=N/Nc1nc2ccccc2o1,-23.8%
16,O=C(Cc1ccccc1)Cc1ccccc1,-3.3%
17,N#CCCc1ccc(O)cc1,1.55%
18,CN(C)C(=O)Oc1cccc([N+](C)(C)C)c1,-60.9%
19,CCOC(=O)C(CCC(C)C)C(=O)OCC,-53.4%
20,CCCCCC(C)(CC(=O)O)CC(=O)O,-27.8%
